40 molecules from PubChem BioAssay (NCI) can be followed below.

The panel holds about 83,000 compounds, 20% with a hit somewhere; the sample as a whole holds those more often.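 Treatment: one concentration, 48 hours, 96-well format. Scoring: percent growth, with anything below 10 considered active.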 A number with no mark means an inactive call. Active and inactive are the calls of the source.

The subject of the test is MDA-MB-435 melanoma. The experiment in a line: NCI-60 one-dose screen, 48 h (100 = growth as untreated, 0 = no growth, -100 = all killed). Particulars: 10 µM unless noted. How it is done:
Growth inhibition of the MDA-MB-435 human Melanoma tumor cell line is measured as a screen for anti-cancer activity. Cells are grown in 96 well plates and exposed to the test compound for 48 hours. Compounds are tested at a single concentration, which is 10^-5 M for most compounds. The reported endpoint is percent growth (GI% or GIPRCNT), where numbers from 0 - 100% represent growth inhibition, and numbers from -100% - 0 represent cell death. For example, a value of 40 represents 60% growth inhibition. A value of 0 means no net growth occurred over the course of the experiment. A value of -40 indicates 40% of cells at the beginning of the experiment died by the end of the experiment. A value of -100 means all cells are dead at the end of the experiment.
NCI-60 Human Tumor Cell Lines Screen was performed using the standard one-dose NCI protocol, which is described in more detail at https://dtp.cancer.gov/discovery_development/nci-60/default.htm.
Compounds with GIPRCNT values below 10 were considered active. Activity score was based on GIPRCNT using the following formula: […]
Score is 0 for GIPRCNT values of 100 or above, 50 for GIPRCNT values of 0, and 100 for GIPRCNT values of -100.
Turning to `CC(C)(C)CC(C)(C)Nc1c(-c2ccc(-c3ccccc3)cc2)nc2cnccn12`, the growth was 82.7%.
Next, `N#Cc1cnn2c(-c3ccc(Cl)cc3)nc(NC3CC3)nc12`: 96.8%.
The same measure for `Cc1nc2ccccc2c(/C=C/c2ccc(Cl)cc2)c1C(=O)/C=C/c1ccc(Cl)cc1`: -51.4% (active); for `CS(=O)(=O)c1ccc(-c2nc3cc(Cl)ccc3n2CC(=O)NO)cc1`: 106%; for `O=C(CCl)N1c2cccc3cccc(c23)N(C(=O)CCl)C1c1cn(-c2ccccc2)nc1-c1cccc([N+](=O)[O-])c1`: 84.2%.
On to `CCOC(=O)c1c2c(c(C)n1C)-c1nn(Cc3ccc(OC)cc3)cc1CC2`, for which the growth is 100%.
`CCCCCCCC/C=C\CCCCCCCC(=O)Oc1cccc2cccnc12`: the growth was 82.9%.
Regarding `O=C(NCc1cccnc1)c1cc(-c2csc3c(=O)cc(N4CCOCC4)oc23)cc2c1OCCO2`, the growth is 32.9%.
Consider `CCOC(=O)c1c(C)nc2c(c1N)/C(=C/c1cc(OC)c(OC)c(OC)c1)C(=O)N2c1ccc(OC)cc1`, for which the growth is 49.5%.
Regarding `C/C(Cc1ccc(Cl)cc1)=C(/c1ccc(Cl)cc1)c1ccc(OCCN(C)C)cc1`, the growth is 44.6%.
The same measure for `COc1ccc(-c2cc(-c3cc(OC)ccc3O)[nH]c(=O)c2C#N)cc1`: -0.171% (active); for `COc1ccc(-c2nc3sccn3c2/C=C/C(=O)c2c[nH]c3ccccc23)cc1`: 88.9%.
In the case of `Cc1nc(Nc2ccc(NC(=S)Nc3ccccc3)cc2)nc2nc(Nc3cccc(Cl)c3)[nH]c(=O)c12`, the growth was 108%.
For the molecule `CCNCCNc1cc(-c2ccc(Cl)cc2)c(C#N)c2nc3ccccc3n12`, the growth was -85.7% (active).
Consider `NC(N)=N/N=C(/c1ccccc1)c1ccccc1F`, for which the growth was -56% (active).
Turning to `Cl.Fc1c[c-]c(-c2ccccn2)c(F)c1.[Pt].c1ccc(P(c2ccccc2)C([PH+](c2ccccc2)c2ccccc2)[PH+](c2ccccc2)c2ccccc2)cc1`, the growth was 12.9%.
With `COC(=O)CNC(=O)C(=O)c1c(O)c(O)c(C(C)C)c2cc(C)c(-c3c(C)cc4c(C(C)C)c(O)c(O)c(C(=O)C(=O)NCC(=O)OC)c4c3O)c(O)c12`, the growth was 55.1%.
Consider `Cc1ccc(S(=O)(=O)Nc2sccc2-c2nc(-c3ccccc3)no2)cc1`, for which the growth was 95.6%.
Next, `CN1CCN(CCCOc2ccc3nc(Nc4cc(Cl)cc(Cl)c4)ccc3c2)CC1`: -87.1% (active); `Cc1cnc(Nc2ccc(N3CCN(C)CC3)cc2)nc1Nc1ccc(Cl)c(NS(=O)(=O)C(C)(C)C)c1`: 31.6%.
For the molecule `O=C(NCOC(O)C(Cl)(Cl)Cl)NCOC(O)C(Cl)(Cl)Cl` (stereo not given), the growth is 107%.
For `Nc1nc(Nc2ccc(Cl)cc2)nn1S(=O)(=O)c1ccc(-c2ccc(F)cc2)cc1`, the growth was 91%.
Turning to `O=C(O)C1C[C@](O)(c2ccc(F)cc2)[C@@H](c2ccc(F)cc2)O1` (stereo not given in full), the growth is 99.1%.
Next, `CN(C)c1ccc(/C=C2\C=C(c3ccccc3)N(CCc3ccccc3)C2=O)cc1`: 95.3%.
With `COc1cccc(-c2nc3sccn3c2-c2ccnc(NCCNS(=O)(=O)c3c(Cl)cccc3Cl)c2)c1`, the growth is 50.4%.
With `CNCCNc1nc2ccccc2c2c(=O)c3cc(F)ccc3oc12`, the growth is 76.5%.
For the molecule `CCNCCNc1cc(-c2ccc(C#N)cc2)c(C#N)c2nc3ccccc3n12`, the growth was 13.9%.
In the case of `O=C1Nc2ccccc2/C1=N/N=C/c1ccsc1`, the growth was 105%.
As to `CN1CCN(c2ccc3nc(/N=C/c4ccc5sc(-c6ccc([N+](=O)[O-])cc6)nc5c4)sc3c2)CC1`, the growth was 102%.
Turning to `C=C1c2c(C)nn(-c3ccc(N)cc3)c2N(C)C23CC1C1(C)c4c(C)nn(-c5ccc(N)cc5)c4N(C)C(C)(CC12)C3` (stereo not given), the growth is 70.4%.
For the molecule `COc1cc2cc(Oc3ccc(NC(=O)Nc4cc(C(F)(F)F)cc(C(F)(F)F)c4)cc3)c(C)nc2cc1OCCN1CCCCC1`, the growth is -94.4% (active).
Consider `Cl.[Pt].[c-]1ccccc1-c1ccccn1.c1ccc(P(c2ccccc2)C([PH+](c2ccccc2)c2ccccc2)[PH+](c2ccccc2)c2ccccc2)cc1`, for which the growth was 4.42% (active).
Next, `O=C(Oc1ccc[nH]c1=O)c1cc([N+](=O)[O-])cc([N+](=O)[O-])c1`: 121%; `C=C1C(=O)O[C@H]2[C@H]1CC/C(COC(=O)/C=C\C(=O)NCc1ccc(Cn3c(=O)sn(-c4ccc(C#N)cc4)c3=O)cc1)=C\CC[C@@]1(C)O[C@@H]21`: -79.6% (active).
Consider `CCNCCNc1cc(-c2ccc(C(=O)OC)cc2)c(C#N)c2nc3ccccc3n12`, for which the growth is 73.2%.
Consider `COc1ccc(C(=O)/C=C/C23c4ccccc4C(c4ccccc42)C2C(=O)NC(=O)C23)cc1` (stereo not given), for which the growth was 101%.
Regarding `COc1ccc(-n2nnc(C(=O)NCCc3c[nH]c4ccc(F)cc34)c2C)cc1`, the growth was 101%.
As to `CCCCCCN(CCCCCC)CC(O)c1cccc2ccc(Cl)cc12` (stereo not given), the growth was 69.9%.
Consider `CCCCNC(=O)c1cc(NCc2cc(O)ccc2O)ccc1O`, for which the growth was 96.8%.
Regarding `O=c1[nH]c(=O)n(C2CC(O)C(CO)O2)cc1CO` (stereo not given), the growth is 99%.
